Results taken from the supplement of paper PMC10503962.

The compounds below were run on Trichuris muris adult worms (assay: mean motility score (Paragon pixel variance) of adult worms (arbitrary units); higher = more motile worms, i.e. less anthelmintic effect; extreme values may be limits of the assay). Details: 100 µM; 24 h.
Outline: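 Single adult Trichuris muris worms, recovered from infected NOD SCID mice, were exposed to drug at 100 μM (1% v/v DMSO) in 100 μL RPMI-1640 with antibiotics in 96-well plates for 24 h at 37°C and 5% CO2. The plates were then filmed on an automated phenotyping platform. The motility score was calculated through Paragon pixel-variance analysis and averaged across replicate wells, with three worms in three wells per drug on three separate occasions.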

SMILES | mean motility score
O=C1NCCN1CCN1CCC(c2cn(-c3ccc(F)cc3)c3ccc(Cl)cc23)CC1 [sertindole] | 0
CS(=O)(=O)Nc1ccc([N+](=O)[O-])cc1Oc1ccccc1 [nimesulide] | 1.33
CSCC[C@H](N)C(=O)O [methionine] | 3180
CC(C)(C)c1ccc(C(O)CCCN2CCC(C(O)(c3ccccc3)c3ccccc3)CC2)cc1 (configuration not stated) [terfenadine] | 1
NCCS(=O)(=O)O [taurine] | 1780
CCCNC(=O)NS(=O)(=O)c1ccc(Cl)cc1 [chlorpropamide] | 2860
N=C(N)NCCC[C@H](N)C(=O)O [arginine] | 2980
O=C(O)c1ccc2ccccc2c1O.OCc1cc(C(O)CNCCCCCCOCCCCc2ccccc2)ccc1O (configuration not stated) [salmeterol xinafoate] | 0
CCOc1ccccc1OCCN[C@H](C)Cc1ccc(OC)c(S(N)(=O)=O)c1.Cl [tamsulosin hydrochloride] | 2890
COc1ccc2cc([C@@H](C)C(=O)O)ccc2c1 [(R)-naproxen] | 1390
CCCN1CCCC[C@H]1C(=O)Nc1c(C)cccc1C [ropivacaine] | 2600
O=C(O)CNC(=O)c1ccccc1I [iodohippurate] | 3580
Cc1ccnc2c1NC(=O)c1cccnc1N2C1CC1 [nevirapine] | 2540
CNC[C@H](O)c1ccc(O)c(O)c1 [epinephrine] | 3270
COc1ccc(/C=C/C(=O)Nc2ccccc2C(=O)O)cc1OC [tranilast] | 1720
CCN(CC)CCNC(=O)c1c(C)[nH]c(/C=C2\C(=O)Nc3ccc(F)cc32)c1C [sunitinib] | 531
COc1ccc(C(Cl)=C(c2ccc(OC)cc2)c2ccc(OC)cc2)cc1 [chlorotrianisene] | 2530
COc1ccc2cccc(CCNC(C)=O)c2c1 [agomelatine] | 3270
CNC1(C)[C@H]2CC[C@H](C2)C1(C)C.Cl (some centres not stated) [mecamylamine hydrochloride] | 3150

SMILES | mean motility score
COc1ccc(CCN(C)CCCC(C#N)(c2ccc(OC)c(OC)c2)C(C)C)cc1OC (configuration not stated) [verapamil] | 3440
Nc1ncnc2c1ncn2[C@@H]1O[C@H](CO)[C@@H](O)[C@H]1O [adenosine] | 3520
CCN(CC)CCOC(=O)c1ccc(N)cc1.Cl [procaine hydrochloride] | 3750
N[C@@H](CO)C(=O)O [serine] | 2250
Nc1cc(-c2ccncc2)cnc1O [inamrinone] | 3880
CCCc1cc(C(N)=S)ccn1 [protionamide] | 2460
COc1ccccc1OCCNCC(O)COc1cccc2[nH]c3ccccc3c12 (configuration not stated) [carvedilol] | 35.7
CCOc1ccc2ccccc2c1C(=O)N[C@@H]1C(=O)N2[C@@H]1SC(C)(C)[C@@H]2C(=O)[O-].O.[Na+] [nafcillin sodium monohydrate] | 3570
CC/C(=C(/CC)c1ccc(O)cc1)c1ccc(O)cc1 [diethylstilbestrol] | 0
CN(C(=O)CN(CCO)CC(=O)N(C)C(C)(C)Cc1ccccc1)C(C)(C)Cc1ccccc1 [oxethazaine] | 184
C#C[C@]1(O)CC[C@H]2[C@@H]3CCC4=CC(=O)CC[C@@H]4[C@H]3CC[C@@]21CC [levonorgestrel] | 3390
CC[N+](CC)(CC)CCOc1cccc(OCC[N+](CC)(CC)CC)c1OCC[N+](CC)(CC)CC.[I-].[I-].[I-] [gallamine triethiodide] | 4310
CN1CCCC(n2nc(Cc3ccc(Cl)cc3)c3ccccc3c2=O)CC1.Cl (configuration not stated) [azelastine hydrochloride] | 396
CC[C@H](C)C(=O)O[C@H]1C[C@@H](C)C=C2C=C[C@H](C)[C@H](CC[C@@H]3C[C@@H](O)CC(=O)O3)[C@H]21 [lovastatin] | 96.7
CCCc1nc(C(C)(C)O)c(C(=O)OCc2oc(=O)oc2C)n1Cc1ccc(-c2ccccc2-c2nnn[nH]2)cc1 [olmesartan medoxomil] | 3650
CN1CCC[C@H]1c1cccnc1 [nicotine] | 0
COc1ccccc1N1CCN(CC(O)COc2cccc3ccccc23)CC1 (configuration not stated) [naftopidil] | 3040
COc1cc2nccc(Oc3ccc(NC(=O)NC4CC4)c(Cl)c3)c2cc1C(N)=O [lenvatinib] | 2500
